Screening data from PubChem BioAssay.
D1 potentiator – human D1 dopamine receptor positive modulation. P21728. HEK293 TREx D1 cells, calcium flux, dopamine EC20 potentiation. potentiation, % at 10 µM. 360,000 compounds, 0.036% hits. AID 504651; in the data active means potentiation above about 30%
D1 antagonist – antagonists of human D1 dopamine receptor; P21728; AID 504652; activity change, negative = inhibition, % at 10 µM; HEK293 TREx D1 cells, calcium flux, dopamine EC80; hits give low values; 360,000 compounds, 3.2% hits; in the data active means activity change below about -30%
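Compound effects on dopamine-evoked calcium signalling were measured in tetracycline-induced HEK293 Trex D1 cells. Dopamine at EC80 followed a 180 s compound pre-read, and fluorescence was tracked kinetically for 180 s more.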
TRHR enhancer – allosteric enhancers of human TRH receptor. P34981. TRHR cells, fluo-8 calcium fluorescence, EC20 TRH enhancement. enhancement, % at 2 µM. 360,000 compounds, 0.66% hits; in the data active means enhancement above about 30%
Target sequence (P34981 whole entry, looked up): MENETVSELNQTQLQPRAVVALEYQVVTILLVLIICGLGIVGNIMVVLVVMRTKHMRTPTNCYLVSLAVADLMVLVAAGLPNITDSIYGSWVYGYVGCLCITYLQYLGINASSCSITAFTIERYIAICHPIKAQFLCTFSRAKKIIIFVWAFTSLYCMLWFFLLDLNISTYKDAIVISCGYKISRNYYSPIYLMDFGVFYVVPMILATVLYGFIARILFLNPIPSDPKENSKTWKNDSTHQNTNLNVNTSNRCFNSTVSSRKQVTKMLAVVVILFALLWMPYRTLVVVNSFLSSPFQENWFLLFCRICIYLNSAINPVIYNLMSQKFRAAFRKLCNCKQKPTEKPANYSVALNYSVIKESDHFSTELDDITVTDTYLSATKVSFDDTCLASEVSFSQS
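Enhancer read-out: after compound pinning and an initial kinetic agonist-mode read, an EC20 of TRH (10 nM final) was injected and fluo-8 calcium signal (Ex 480/Em 530) followed at 1 s/cycle for 100 cycles in TRHR-expressing cells.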
D1 ag – agonists of human D1 dopamine receptor; P21728; HEK293 T-REx D1 cells, calcium flux, agonist mode; activation, % at 2 µM; 360,000 compounds, 1% hits; AID 504660
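Tetracycline-induced HEK293 TREx D1 cells, force-coupled to calcium signalling, were dye-loaded with a no-wash calcium kit. Compound was pin-added after a 10 s baseline. Fluorescence was read kinetically at 1 cycle/s for 180 s, with calcium rises flagged as agonism.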
TRHR ag – TRH receptor (human) agonism; P34981; TRHR cells, calcium flux fluo-8, FDSS agonist mode; activation, % at 2 µM; 360,000 compounds, 0.18% hits; AID 493084
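Steps: seed TRHR cells overnight; add fluo-8 no-wash Ca dye, RT 30 min–1.5 h; record 10 s baseline; pin-transfer compounds; monitor fluorescence 1 cycle/s for the agonist window. Calcium increases flag candidate agonists.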
Hits are given with their value; ! = a repeat was not active. The list is not random: actives were taken first. Their share in the collection is about 4.6%. Unless noted, no stated cut-off is given here; in the data, active means activation above about 30%; inactive means the rest.

What do the screens show for `CC1CN(C(=O)C(C)N2CCN(c3ccccc3Cl)CC2)CC(C)O1` (stereo unspecified)?
D1 potentiator: inactive; D1 antagonist: -36.8; TRHR enhancer: inactive; D1 ag: inactive; TRHR ag: inactive

Results for Cc1cccc(OCCSCc2nc3ccccc3[nH]2)c1 ?
D1 potentiator: inactive; D1 antagonist: inactive; TRHR enhancer: inactive; D1 ag: inactive; TRHR ag: inactive

How did COc1ccccc1NC(=O)CSC1=Nc2ccccc2C2=NC(CCC(=O)NCc3cccs3)C(=O)N12 (stereo unspecified) do in these assays?
D1 potentiator: inactive; D1 antagonist: inactive; TRHR enhancer: inactive; D1 ag: inactive; TRHR ag: inactive

How did COc1ccc(-n2ncc3c(NCCCn4ccnc4)ncnc32)cc1 do in these assays?
D1 potentiator: inactive; D1 antagonist: inactive; TRHR enhancer: inactive; D1 ag: inactive; TRHR ag: inactive

What do the screens show for `COc1ccc(C(CC(=O)Nc2cccc(C)c2C)N2Cc3ccccc3C2=O)cc1` (stereo unspecified)?
D1 potentiator: inactive; D1 antagonist: inactive; TRHR enhancer: inactive; D1 ag: inactive; TRHR ag: inactive

Results for CN(C)CCCN(C(=O)c1ccc(S(=O)(=O)N2CCc3ccccc32)cc1)c1nc2c(Cl)cccc2s1 ?
D1 potentiator: inactive; D1 antagonist: inactive; TRHR enhancer: inactive; D1 ag: inactive; TRHR ag: inactive

Results for Cn1nc(C(=O)NCc2ccccc2Cl)c2c1-c1ccccc1S(=O)(=O)C2 ?
D1 potentiator: inactive; D1 antagonist: -31!; TRHR enhancer: inactive; D1 ag: inactive; TRHR ag: inactive

What do the screens show for `O=C(NCc1cccnc1)c1ccc(COc2ccc(Cl)cc2)cc1`?
D1 potentiator: inactive; D1 antagonist: -32; TRHR enhancer: inactive; D1 ag: inactive; TRHR ag: inactive

What do the screens show for `Cc1ccc(CNC(=S)Nc2ccc(C)c([N+](=O)[O-])c2)cc1`?
D1 potentiator: inactive; D1 antagonist: -31; TRHR enhancer: inactive; D1 ag: 38; TRHR ag: inactive

What do the screens show for `O=C(CCC1N=C2c3ccccc3N=C(SCC(=O)Nc3ccc(F)cc3)N2C1=O)NCc1cccs1` (stereo unspecified)?
D1 potentiator: inactive; D1 antagonist: inactive; TRHR enhancer: inactive; D1 ag: inactive; TRHR ag: inactive

What do the screens show for `CCOC(=O)NC(=O)c1cn(Nc2ncc(C(F)(F)F)cc2Cl)c(=O)[nH]c1=O`?
D1 potentiator: inactive; D1 antagonist: inactive; TRHR enhancer: inactive; D1 ag: inactive; TRHR ag: inactive

How did CCOc1ccc(/C(C)=N/NC(=O)c2nnn(-c3nonc3N)c2-c2cccs2)cc1 do in these assays?
D1 potentiator: 41; D1 antagonist: inactive; TRHR enhancer: inactive; D1 ag: 115; TRHR ag: inactive

What do the screens show for `CCNC(=O)CSc1nc(-c2ccc(F)cc2)cs1`?
D1 potentiator: inactive; D1 antagonist: -30.6; TRHR enhancer: inactive; D1 ag: inactive; TRHR ag: inactive

Results for O=C(CN1CCN(S(=O)(=O)c2cc(Cl)ccc2Cl)CC1)Nc1cccc(F)c1 ?
D1 potentiator: inactive; D1 antagonist: inactive; TRHR enhancer: inactive; D1 ag: inactive; TRHR ag: inactive

What do the screens show for `Cc1cccc(C(=O)NC(=S)Nc2ccccc2C(=O)O)c1`?
D1 potentiator: inactive; D1 antagonist: inactive; TRHR enhancer: inactive; D1 ag: inactive; TRHR ag: inactive

Results for COc1cccc(OCC(O)CN2CCC(Cc3ccccc3)CC2)c1 (stereo unspecified) ?
D1 potentiator: inactive; D1 antagonist: -31; TRHR enhancer: inactive; D1 ag: inactive; TRHR ag: inactive

Results for N/C(COc1ccccc1)=N\NS(=O)(=O)c1ccccc1 ?
D1 potentiator: inactive; D1 antagonist: inactive; TRHR enhancer: 31.0; D1 ag: inactive; TRHR ag: inactive

How did CC(C)c1nc2ccc(C(=O)NCCCN3CCN(c4ccccc4F)CC3)cc2o1 do in these assays?
D1 potentiator: inactive; D1 antagonist: inactive; TRHR enhancer: inactive; D1 ag: inactive; TRHR ag: inactive

What do the screens show for `CC(=O)c1cccc(NC(=O)COC(=O)CCc2ccc(S(=O)(=O)N3CCOCC3)cc2)c1`?
D1 potentiator: inactive; D1 antagonist: inactive; TRHR enhancer: inactive; D1 ag: inactive; TRHR ag: inactive

Results for Cn1cnc(S(=O)(=O)N2CCCC(C(=O)NCc3ccccc3)C2)c1 (stereo unspecified) ?
D1 potentiator: inactive; D1 antagonist: inactive; TRHR enhancer: inactive; D1 ag: inactive; TRHR ag: inactive

Results for O=S(=O)(c1ccc(F)cc1)N1CCN(C(=S)NCc2ccccc2)CC1 ?
D1 potentiator: inactive; D1 antagonist: -31; TRHR enhancer: inactive; D1 ag: inactive; TRHR ag: inactive
